Experimental data reported in PubChem BioAssay.
The source made the active and inactive calls.

Assays:
[1] = test system: Plasmodium falciparum Sir2 (PF13_0152, Sir2A); experiment: pfSir2 binders on small-molecule microarrays, primary screen, biochemical, small-molecule microarray, 635 nm fluorescence (AID 1098); details: small-molecule microarray binding, fluorescence 635 nm; higher = more signal;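 note: score merges spot fluorescence intensity with its signal-to-noise ratio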
[2] = small-molecule microarray binders of probe aDKK1, primary screen, biochemical, biotinylated probe, 635/667 nm fluorescence (AID 1099); details: higher = more signal;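 note: score merges 667nm spot fluorescence with signal to noise across triplicate slides; reference of the scale not given here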
[3] = small-molecule microarray binders of probe aCHRDL2, primary screen, biochemical, biotinylated probe, 635/667 nm fluorescence (AID 1100); details: higher = more signal
[4] = splicing luciferase reporter signal modulators, primary screen, spliceosome inhibition project, cell-based, HEK293, splice +/- reporter (AID 1101); details: luminescence, 24 h, higher = more signal, called active from +8 up or from −8 down;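 note: HEK293 cells carrying a splicing-competent luciferase reporter gene; test concentration not given here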
[5] = biological target: Fibroblast growth factor 10 (Homo sapiens) (UniProt O15520); experiment: FGF10 binders on small-molecule microarrays, primary screen, biochemical, small-molecule microarray, 635 nm fluorescence (AID 1102); details: FGF10 binding, fluorescence 635 nm, higher = more signal
[6] = test system: glycogen synthase kinase-3 (GSK3A per assay name; protocol says GSK3B); experiment: GSK3 binders on small-molecule microarrays, primary screen, biochemical, small-molecule microarray, 635 nm fluorescence, GSK3A (AID 1103); details: small-molecule microarray binding, fluorescence 635 nm; higher = more signal; note: the record names both GSK3A and GSK3B
[7] = biological target: Epidermal growth factor receptor (Homo sapiens) (UniProt P00533); experiment: EGFR binders on small-molecule microarrays, primary screen, biochemical, small-molecule microarray, 635 nm fluorescence (AID 1104); details: EGFR binding, higher = more signal;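 note: score merges 667 nm emission intensity with spot signal to noise over triplicate slides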
[8] = biological target: Follistatin-related protein 3 (Homo sapiens) (UniProt O95633); experiment: FSTL3 binders on small-molecule microarrays, primary screen, biochemical, small-molecule microarray, 635 nm fluorescence (AID 1105); details: FSTL3 binding, higher = more signal;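 note: score merges emission near 667 nm and signal to noise per printed spot across three slides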
[9] = biological target: Dickkopf-related protein 1 (Homo sapiens) (UniProt O94907); experiment: DKK1 binders on small-molecule microarrays, primary screen, biochemical, small-molecule microarray, 635 nm fluorescence scan (AID 1106); details: DKK1 binding, higher = more signal;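 note: score merges emission near 667 nm with signal to noise over three replicate slides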
[10] = test system: Inhibin beta A chain (activin A); experiment: INHBA (activin A) binders on microarrays, primary screen, biochemical, small-molecule microarray, 635 nm fluorescence scan (AID 1107); details: small-molecule microarray binding, higher = more signal;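 note: mouse activin A protein probed at 4.33 µg/mL on printed slides; score merges bound-protein fluorescence near 667 nm with spot signal-to-noise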

Chain of Follistatin-related protein 3 (Homo sapiens) (O95633 whole entry, looked up): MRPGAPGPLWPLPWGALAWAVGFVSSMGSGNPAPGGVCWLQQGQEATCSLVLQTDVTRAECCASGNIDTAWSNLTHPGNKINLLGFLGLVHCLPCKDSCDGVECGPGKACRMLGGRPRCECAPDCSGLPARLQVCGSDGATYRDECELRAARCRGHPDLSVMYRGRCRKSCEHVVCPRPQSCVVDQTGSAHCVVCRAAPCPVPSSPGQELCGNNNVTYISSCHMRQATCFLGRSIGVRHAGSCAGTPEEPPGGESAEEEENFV
Chain of Epidermal growth factor receptor (Homo sapiens) (P00533 whole entry, looked up): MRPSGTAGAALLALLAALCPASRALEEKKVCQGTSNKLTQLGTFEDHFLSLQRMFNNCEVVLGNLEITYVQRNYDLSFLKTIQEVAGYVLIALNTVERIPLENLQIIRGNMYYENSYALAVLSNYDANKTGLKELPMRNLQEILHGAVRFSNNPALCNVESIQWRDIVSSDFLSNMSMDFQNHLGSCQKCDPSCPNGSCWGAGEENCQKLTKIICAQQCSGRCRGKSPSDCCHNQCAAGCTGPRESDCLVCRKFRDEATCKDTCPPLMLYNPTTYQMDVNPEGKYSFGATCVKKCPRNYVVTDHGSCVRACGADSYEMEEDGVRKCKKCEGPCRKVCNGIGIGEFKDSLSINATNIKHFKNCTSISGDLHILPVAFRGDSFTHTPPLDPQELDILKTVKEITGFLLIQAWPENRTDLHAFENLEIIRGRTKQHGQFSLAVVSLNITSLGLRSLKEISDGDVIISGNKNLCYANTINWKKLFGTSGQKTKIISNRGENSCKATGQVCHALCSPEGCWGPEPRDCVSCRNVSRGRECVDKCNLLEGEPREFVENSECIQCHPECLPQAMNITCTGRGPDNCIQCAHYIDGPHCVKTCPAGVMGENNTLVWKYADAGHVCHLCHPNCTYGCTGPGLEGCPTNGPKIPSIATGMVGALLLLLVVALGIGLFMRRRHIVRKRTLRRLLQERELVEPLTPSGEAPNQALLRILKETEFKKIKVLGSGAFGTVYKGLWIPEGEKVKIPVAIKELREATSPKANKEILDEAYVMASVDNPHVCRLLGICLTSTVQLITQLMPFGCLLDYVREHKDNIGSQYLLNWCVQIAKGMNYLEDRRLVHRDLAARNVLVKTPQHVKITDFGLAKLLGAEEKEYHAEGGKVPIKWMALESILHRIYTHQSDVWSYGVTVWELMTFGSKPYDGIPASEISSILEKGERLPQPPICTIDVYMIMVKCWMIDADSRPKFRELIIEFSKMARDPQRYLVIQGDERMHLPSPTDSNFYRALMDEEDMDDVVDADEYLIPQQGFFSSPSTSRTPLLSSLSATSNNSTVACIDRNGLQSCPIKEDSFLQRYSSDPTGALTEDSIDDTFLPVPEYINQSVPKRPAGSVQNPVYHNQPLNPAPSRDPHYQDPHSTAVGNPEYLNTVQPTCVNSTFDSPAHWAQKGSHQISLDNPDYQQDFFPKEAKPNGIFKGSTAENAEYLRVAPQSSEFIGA
Chain of Fibroblast growth factor 10 (Homo sapiens) (O15520 whole entry, looked up): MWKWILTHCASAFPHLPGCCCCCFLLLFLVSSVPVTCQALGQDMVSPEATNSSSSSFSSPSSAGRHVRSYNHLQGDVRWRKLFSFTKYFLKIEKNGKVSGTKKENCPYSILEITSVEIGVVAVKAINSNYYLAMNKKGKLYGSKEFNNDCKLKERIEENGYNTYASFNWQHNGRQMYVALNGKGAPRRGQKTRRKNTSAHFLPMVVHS
Chain of Dickkopf-related protein 1 (Homo sapiens) (O94907 whole entry, looked up): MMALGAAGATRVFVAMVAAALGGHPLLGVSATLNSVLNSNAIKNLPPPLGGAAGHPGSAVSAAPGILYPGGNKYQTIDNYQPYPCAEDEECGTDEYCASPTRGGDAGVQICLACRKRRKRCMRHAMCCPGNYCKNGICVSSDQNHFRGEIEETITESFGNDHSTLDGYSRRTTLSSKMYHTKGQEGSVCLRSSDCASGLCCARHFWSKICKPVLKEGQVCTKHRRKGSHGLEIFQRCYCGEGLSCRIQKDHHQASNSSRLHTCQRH

Row | SMILES | composite z-score [1] | composite z-score [2] | composite z-score [3] | z-score [4] | composite z-score [5] | composite z-score [6] | composite z-score [7] | composite z-score [8] | composite z-score [9] | composite z-score [10]
1 | COc1cccc([C@H]2Oc3ccc(OC)cc3C(=NO[C@@H](C)c3cn([C@H](CO)Cc4ccccc4)nn3)[C@@H]2O)c1 | 0.482 | -0.268 | -0.303 | -0.0241 (inactive) | 0.167 | -0.58 | -0.0558 | -0.201 | 0.113 | 0.176
2 | CCOC(=O)CCN1C(=O)[C@H]2[C@H]3[C@H](O)[C@H](O)CC(=NOCC(C)C)[C@H]3CC[C@H]2C1=O | -0.108 | 0.16 | 0.782 | 0.108 (inactive) | -0.147 | -0.239 | 0.214 | -0.276 | -0.0273 | 0.617
3 | CC(=O)OC[C@H]1O[C@H](CCON=C2[C@H]3CCn4c(=O)n(-c5ccccc5)c(=O)n4[C@H]3[C@H](O)[C@@H]3O[C@H]23)C=C[C@@H]1OC(C)=O | 0.0057 | -0.149 | -0.442 | 0.838 (inactive) | 0.527 | 0.494 | 0.432 | 0.446 | 0.404 | -0.636
4 | Cc1ccc(S(=O)(=O)OC[C@H]2CN3[C@H](c4ccc(Br)cc4)[C@@H](C)CC[C@H]3C(=O)O2)cc1 | 0.579 | -0.285 | -0.207 | -0.649 (inactive) | 0.725 | -0.204 | -0.0807 | -0.0668 | 0.459 | 0.355
5 | O=c1n(-c2ccccc2)c(=O)n2n1CC[C@@H]1C(=NOCc3ccccc3)[C@H]3O[C@H]3[C@@H](O)[C@@H]12 | -0.494 | -0.31 | -0.393 | 0.491 (inactive) | 0.334 | -0.864 | -0.0683 | -0.136 | 0.0228 | 0.168
6 | C[C@@H]1NC(=O)[C@@H](C)COC(=O)[C@H](C)NC(=O)[C@@H](C)COC1=O | 0.429 | -0.23 | -0.0595 | -1.35 (inactive) | 0.765 | 0.642 | 0.401 | 1.15 | 0.769 | -0.772
7 | C#CCCCON=C1C[C@@H](O)[C@@H](O)[C@@H]2[C@@H]3C(=O)N(Cc4ccccc4)C(=O)[C@@H]3CC[C@@H]12 | -0.596 | -0.0538 | 0.0175 | 0.351 (inactive) | -0.158 | -0.287 | 0.193 | -0.016 | -0.211 | 0.359
8 | CCCNC(=O)OC[C@H]1O[C@H](CCON=C(C)CCN2CCCc3nc(C)c(C)cc32)C=C[C@@H]1Oc1ccc(OC)cc1 | 0.333 | 0.595 | -0.237 | 0.304 (inactive) | 0.653 | 0.73 | 0.509 | 0.605 | 0.687 | 0.491
9 | Cc1ccc(S(=O)(=O)N[C@H]2COC(=O)CC=C[C@@H](C)COC(=O)CC=C[C@@H]2C)cc1 | 0.549 | -0.789 | -1.26 | 0.597 (inactive) | 0.813 | 0.448 | 0.823 | 1.4 | 2.04 | 1.36
10 | COC(=O)CC=C[C@@H](C)[C@@H](C=NO[C@@H](C)c1cn([C@H](CO)Cc2ccccc2)nn1)OC | 0.361 | -0.435 | -0.572 | -0.772 (inactive) | 0.229 | 0.165 | 0.523 | 0.31 | 0.498 | -0.163
11 | COC(=O)CC=C[C@@H](C)[C@@H](C=NO[C@@H](C)c1cc(-c2c(C)cc(C)cc2C)no1)NS(=O)(=O)c1ccc(C)cc1 | -0.775 | 0.437 | 0.969 | -1.4 (inactive) | -1.93 | -1.46 | -1.16 | -1.83 | -2.26 | 0.178
12 | Cn1c(=O)n2n(c1=O)[C@H]1[C@H](O)[C@@H]3O[C@@H]3C(=O)[C@H]1CC2 | 0.269 | -0.0838 | -0.512 | -0.515 (inactive) | 0.946 | 0.778 | 0.531 | 0.534 | 0.408 | 0.0134
13 | O=C(NN=C1C[C@@H](O)[C@@H](O)[C@@H]2[C@@H]3C(=O)N(C[C@@H]4CCCO4)C(=O)[C@@H]3CC[C@@H]12)OCc1ccccc1 | 0.789 | -0.32 | -0.916 | -1.03 (inactive) | 0.127 | 1.09 | 0.509 | 0.0972 | 0.486 | 0.781
14 | CCOC(=O)[C@H](CC(C)C)NC(=O)CCC1CC(OC(=O)NCc2cccc3ccccc23)CC2(CCCC(COC(=O)NCC3CCCCC3)O2)O1 (stereo not given in full) | 0.442 | -0.11 | -0.369 | -1.42 (inactive) | 0.924 | 0.941 | 0.344 | 0.855 | 0.6 | 0.0385
15 | COC(=O)NCC=Cc1nc(CCCO)co1 | 0.439 | -0.414 | -0.576 | 0.566 (inactive) | 0.534 | 0.926 | 0.581 | 0.887 | 0.617 | 0.163
16 | CO[C@H]1COC(=O)CC=C[C@H](C)COC(=O)[C@@H](C)NC(=O)CC=C[C@@H]1C | 1.56 | -0.335 | -1.42 | -1.31 (inactive) | 0.337 | 0.913 | 1.32 | 1.47 | 1.65 | 0.872
